Assay [1] deals with T1, Serine/threonine-protein kinase BRSK1 (Homo sapiens) (UniProt Q8TDC3).
T1 sequence (whole entry): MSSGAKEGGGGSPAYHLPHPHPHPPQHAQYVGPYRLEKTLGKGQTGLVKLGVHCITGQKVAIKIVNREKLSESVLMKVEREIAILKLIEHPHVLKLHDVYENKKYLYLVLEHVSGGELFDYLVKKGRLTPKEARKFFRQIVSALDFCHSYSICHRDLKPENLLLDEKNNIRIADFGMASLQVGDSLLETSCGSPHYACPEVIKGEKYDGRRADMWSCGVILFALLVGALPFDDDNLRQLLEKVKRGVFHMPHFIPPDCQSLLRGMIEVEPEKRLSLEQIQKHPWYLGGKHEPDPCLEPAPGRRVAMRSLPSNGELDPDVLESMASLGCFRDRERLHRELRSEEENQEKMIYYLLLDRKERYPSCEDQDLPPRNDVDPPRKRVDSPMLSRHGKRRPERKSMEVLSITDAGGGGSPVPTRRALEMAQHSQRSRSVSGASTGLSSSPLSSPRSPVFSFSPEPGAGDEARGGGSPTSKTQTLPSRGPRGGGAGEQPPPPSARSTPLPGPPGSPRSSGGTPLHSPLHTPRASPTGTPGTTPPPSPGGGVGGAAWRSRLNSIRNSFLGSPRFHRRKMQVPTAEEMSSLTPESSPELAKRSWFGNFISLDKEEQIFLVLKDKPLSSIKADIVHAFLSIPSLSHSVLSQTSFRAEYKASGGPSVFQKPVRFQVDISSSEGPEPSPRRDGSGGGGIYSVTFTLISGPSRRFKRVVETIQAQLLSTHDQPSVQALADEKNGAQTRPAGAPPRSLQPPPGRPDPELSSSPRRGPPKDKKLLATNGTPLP
Particulars: at 1 µM.

Assay [2] deals with T1, Serine/threonine-protein kinase BRSK1 (Homo sapiens). Particulars: at 10 µM.
In assay [3] the target is T2, Serine/threonine-protein kinase BRSK2 (Homo sapiens) (UniProt Q8IWQ3).
T2 sequence (whole entry): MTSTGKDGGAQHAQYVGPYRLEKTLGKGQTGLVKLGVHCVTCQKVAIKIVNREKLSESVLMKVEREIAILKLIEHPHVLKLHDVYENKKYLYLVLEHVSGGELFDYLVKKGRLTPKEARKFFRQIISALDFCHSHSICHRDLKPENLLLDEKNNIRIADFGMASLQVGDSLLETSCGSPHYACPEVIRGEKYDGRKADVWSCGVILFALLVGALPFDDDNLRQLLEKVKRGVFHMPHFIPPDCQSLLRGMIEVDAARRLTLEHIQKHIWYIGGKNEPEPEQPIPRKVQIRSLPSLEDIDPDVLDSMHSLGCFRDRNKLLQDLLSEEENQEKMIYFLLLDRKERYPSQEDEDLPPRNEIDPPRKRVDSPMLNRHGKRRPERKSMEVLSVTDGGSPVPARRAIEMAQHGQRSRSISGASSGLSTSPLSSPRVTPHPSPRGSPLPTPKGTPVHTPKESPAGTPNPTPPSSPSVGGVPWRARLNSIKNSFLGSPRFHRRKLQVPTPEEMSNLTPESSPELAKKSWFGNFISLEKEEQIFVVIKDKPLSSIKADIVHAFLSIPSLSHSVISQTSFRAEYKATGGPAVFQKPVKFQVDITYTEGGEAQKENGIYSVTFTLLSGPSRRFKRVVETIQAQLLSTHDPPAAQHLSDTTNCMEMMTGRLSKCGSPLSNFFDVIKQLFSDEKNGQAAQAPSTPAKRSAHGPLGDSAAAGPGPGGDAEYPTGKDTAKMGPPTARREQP
Particulars: at 1 µM.

The target of assay [4] is T2, Serine/threonine-protein kinase BRSK2 (Homo sapiens). To be noted: at 10 µM.
Assay [5] concerns the target T3, Cyclin-dependent kinase 1/cyclin B1 (Homo sapiens) (UniProt P06493+P14635). To be noted: at 1 µM.
Assay [6] concerns the target T3, Cyclin-dependent kinase 1/cyclin B1 (Homo sapiens). To be noted: at 10 µM.
Assay [7] concerns the target T4, Cyclin-dependent kinase 2/cyclin A (Homo sapiens) (UniProt P24941+P20248+P78396). To be noted: at 1 µM.
Assay [8] deals with T4, Cyclin-dependent kinase 2/cyclin A (Homo sapiens). To be noted: at 10 µM.
Assay [9] concerns the target T5, Cyclin-dependent kinase 2/cyclin E (Homo sapiens) (UniProt P24864+P24941+O96020). To be noted: at 1 µM.
In assay [10] the target is T5, Cyclin-dependent kinase 2/cyclin E (Homo sapiens). To be noted: at 10 µM.
The target of assay [11] is T6, Cyclin-dependent kinase 5/CDK5 activator 1 (Homo sapiens) (UniProt Q00535+Q15078). Particulars: at 1 µM.
T6 sequence (Q00535 whole entry): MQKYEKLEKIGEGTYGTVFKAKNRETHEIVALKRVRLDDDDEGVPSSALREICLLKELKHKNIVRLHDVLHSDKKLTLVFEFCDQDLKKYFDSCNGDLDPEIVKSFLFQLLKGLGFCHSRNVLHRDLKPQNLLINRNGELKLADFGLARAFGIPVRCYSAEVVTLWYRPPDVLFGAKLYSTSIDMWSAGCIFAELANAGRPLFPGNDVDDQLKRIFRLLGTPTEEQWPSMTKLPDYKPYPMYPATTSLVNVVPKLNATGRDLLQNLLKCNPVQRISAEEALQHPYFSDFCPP
T6 sequence (Q15078 99-307 partner limits assumed): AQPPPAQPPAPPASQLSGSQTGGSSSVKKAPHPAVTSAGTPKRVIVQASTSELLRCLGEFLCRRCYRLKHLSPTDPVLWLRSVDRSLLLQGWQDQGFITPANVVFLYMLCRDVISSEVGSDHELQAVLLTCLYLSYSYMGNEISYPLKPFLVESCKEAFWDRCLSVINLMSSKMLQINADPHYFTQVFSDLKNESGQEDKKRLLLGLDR
Assay [12] concerns the target T6, Cyclin-dependent kinase 5/CDK5 activator 1 (Homo sapiens). To be noted: at 10 µM.
Assay [13] has the same target. To be noted: at 1 µM. The source holds these as a separate data set.
Assay [14] shares this target. Particulars: at 10 µM. The source holds these as a separate data set.
Assay [15] has as its target T7, CDK6/cyclin D3 (Homo sapiens) (UniProt P30281+Q00534). To be noted: at 1 µM.
Assay [16] deals with T7, CDK6/cyclin D3 (Homo sapiens). Particulars: at 10 µM.
For assay [17], the target named is T8, Cyclin-dependent kinase 7/ cyclin H (Homo sapiens) (UniProt P51946+P50613). Particulars: at 1 µM.
Assay [18] addresses T8, Cyclin-dependent kinase 7/ cyclin H (Homo sapiens). Particulars: at 10 µM.
In assay [19] the target is T9, CDK3/cyclin E (Homo sapiens) (UniProt P24864+O96020+Q00526). To be noted: at 10 µM.
T9 sequence (O96020 whole entry, looked up): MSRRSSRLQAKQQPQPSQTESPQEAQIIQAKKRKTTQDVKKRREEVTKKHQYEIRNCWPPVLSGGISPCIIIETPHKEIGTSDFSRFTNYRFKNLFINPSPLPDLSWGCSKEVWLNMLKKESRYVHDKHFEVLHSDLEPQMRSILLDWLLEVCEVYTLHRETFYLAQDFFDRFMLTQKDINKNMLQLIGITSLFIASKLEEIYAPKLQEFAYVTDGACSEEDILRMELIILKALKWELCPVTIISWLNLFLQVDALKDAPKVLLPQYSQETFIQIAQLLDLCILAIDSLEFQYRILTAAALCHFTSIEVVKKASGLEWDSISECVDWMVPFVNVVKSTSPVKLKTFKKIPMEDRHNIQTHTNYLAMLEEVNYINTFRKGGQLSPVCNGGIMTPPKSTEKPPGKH
T9 sequence (P24864 whole entry, looked up): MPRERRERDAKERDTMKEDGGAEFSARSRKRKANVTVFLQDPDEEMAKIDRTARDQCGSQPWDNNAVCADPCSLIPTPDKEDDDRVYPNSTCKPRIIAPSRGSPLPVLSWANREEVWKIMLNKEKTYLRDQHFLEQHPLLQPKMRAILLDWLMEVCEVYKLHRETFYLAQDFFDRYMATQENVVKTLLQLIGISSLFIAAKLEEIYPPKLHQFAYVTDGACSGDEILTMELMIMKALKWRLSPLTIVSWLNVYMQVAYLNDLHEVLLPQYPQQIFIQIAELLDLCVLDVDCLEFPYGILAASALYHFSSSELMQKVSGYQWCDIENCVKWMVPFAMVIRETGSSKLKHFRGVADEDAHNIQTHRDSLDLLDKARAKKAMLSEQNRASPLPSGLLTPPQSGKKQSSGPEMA
T9 sequence (Q00526 whole entry, looked up): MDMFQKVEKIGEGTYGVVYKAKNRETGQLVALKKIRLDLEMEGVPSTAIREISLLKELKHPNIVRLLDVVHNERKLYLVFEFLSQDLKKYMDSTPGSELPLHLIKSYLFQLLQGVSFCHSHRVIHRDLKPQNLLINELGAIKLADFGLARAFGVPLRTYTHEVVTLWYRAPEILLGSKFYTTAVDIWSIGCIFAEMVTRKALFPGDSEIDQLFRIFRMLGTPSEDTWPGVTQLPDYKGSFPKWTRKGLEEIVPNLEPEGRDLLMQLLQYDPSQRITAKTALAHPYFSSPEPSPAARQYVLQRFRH
Assay [20] deals with T9, CDK3/cyclin E (Homo sapiens). Particulars: at 1 µM.

Each structure is given as a SMILES string.

T3 sequence (P06493 whole entry, looked up): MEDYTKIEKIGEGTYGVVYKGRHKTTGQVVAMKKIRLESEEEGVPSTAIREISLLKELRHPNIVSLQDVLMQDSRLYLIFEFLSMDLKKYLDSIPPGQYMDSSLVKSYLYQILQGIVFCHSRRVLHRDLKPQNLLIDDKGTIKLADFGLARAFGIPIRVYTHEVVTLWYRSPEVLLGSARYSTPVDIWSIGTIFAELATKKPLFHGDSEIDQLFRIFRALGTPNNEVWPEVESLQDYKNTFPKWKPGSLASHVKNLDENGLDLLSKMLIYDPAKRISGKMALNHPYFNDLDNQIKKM
T3 sequence (P14635 whole entry, looked up): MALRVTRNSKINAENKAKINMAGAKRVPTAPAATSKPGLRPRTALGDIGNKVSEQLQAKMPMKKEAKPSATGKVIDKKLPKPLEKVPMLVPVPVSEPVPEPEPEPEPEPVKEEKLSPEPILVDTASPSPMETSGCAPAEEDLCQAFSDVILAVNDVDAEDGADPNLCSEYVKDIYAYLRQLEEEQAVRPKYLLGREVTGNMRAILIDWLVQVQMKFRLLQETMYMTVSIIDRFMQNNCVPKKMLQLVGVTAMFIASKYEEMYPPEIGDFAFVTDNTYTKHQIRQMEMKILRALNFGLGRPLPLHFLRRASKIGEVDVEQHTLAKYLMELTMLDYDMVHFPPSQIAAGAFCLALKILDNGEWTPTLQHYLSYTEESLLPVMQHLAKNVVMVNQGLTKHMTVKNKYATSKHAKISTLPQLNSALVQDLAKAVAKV

Consider `Cn1c2ccccc2c2c3c(c4c5ccccc5n(CCC#N)c4c21)CNC3=O`, for which the residual activity amounted to 6% in [1]; 6% in assay [2]; 7% in [3]; 6% in [4]; 20% in assay [5]; 18% in [6]. Besides, the residual activity in assay [7] was 22%; in [8], 17%; in [9], 7%; in [10], 12%; in assay [11] it was 5%; in assay [12], 4%. For the same compound, the residual activity in assay [13] came to 3%; in assay [14], 6%; in assay [15], 48%; in assay [16], 38%; in assay [17], 74%; in assay [18], 79%.
Consider `Cc1cc(C)c(/C=C2\C(=O)Nc3ccccc32)[nH]1`, for which the residual activity in assay [1] was found to be 75%; in assay [2], 57%; in assay [3], 100%; in assay [4], 48%; in assay [19], 69%; in [16], 60%. In addition, the residual activity in assay [17] stood at 64%; in assay [18], 32%.
Regarding `Oc1cccc(-c2nc(N3CCOCC3)c3oc4ncccc4c3n2)c1`, the residual activity came to 95% in assay [1]; 84% in [2]; 96% in assay [3]; 100% in [4]; 129% in [7]; 93% in [8]. Also, the residual activity was 118% in assay [20]; 97% in assay [19]; 92% in [13]; 91% in assay [14]; 91% in [15]; 67% in assay [16]. Moreover, the residual activity in assay [17] came out at 86%; in assay [18], 96%.
Take `NC(=O)c1ccc(-c2nc(-c3ccc4c(c3)OCCO4)c(-c3ccccn3)[nH]2)cc1`: the residual activity was found to be 99% in assay [1]; 77% in assay [2]; 119% in [3]; 97% in assay [4]; 96% in assay [7]; 85% in assay [8]. The residual activity in assay [9] worked out at 92%; in [10], 87%; in assay [12] it was 84%; in assay [13], 96%; in assay [14] it was 80%; in assay [17], 92%. Further, the residual activity in [18] was 81%.
For the compound `O=C1NC(=O)C(c2c[nH]c3ccccc23)=C1c1c[nH]c2ccccc12`, the residual activity in assay [1] amounted to 27%; in assay [2] it was 35%; in assay [3], 73%; in assay [4], 35%; in assay [6], 39%; in [7], 97%. The residual activity in assay [8] came out at 19%; in [9], 79%; in assay [10], 30%; in [19], 29%; in [11], 74%; in [12] it was 28%. In addition, the residual activity is 76% in [13], 42% in [14], 76% in [17] and 32% in assay [18].
`CC(C)(C)c1nc2c3ccc(F)cc3c3c(=O)[nH]ccc3c2[nH]1`: the residual activity in assay [1] is 32%; in assay [2], 7%; in assay [3], 13%; in [4] it was 4%; in assay [19], 54%; in [15], 71%. Moreover, the residual activity in assay [16] stood at 50%; in assay [17] it was 69%.
For the compound `O=C(c1cc2cc(O)ccc2[nH]1)c1cc2cc(O)ccc2[nH]1`, the residual activity turned out to be 5% in [1]; 7% in assay [2]; 37% in [3]; 6% in [4]; 60% in assay [5]; 15% in assay [6]. Further, the residual activity in assay [7] was determined as 78%; in assay [8], 9%; in assay [9], 50%; in assay [10], 13%; in [20], 51%; in assay [19], 8%. The residual activity in assay [11] worked out at 23%; in assay [12], 4%; in assay [13], 37%; in [14], 6%; in assay [15] it was 38%; in assay [16] it was 7%. The residual activity was found to be 76% in assay [17] and 41% in assay [18].

Values taken from ChEMBL document CHEMBL2218924, “A broad activity screen in support of a chemogenomic map for kinase signalling research and drug discovery” (Biochem J, 2013).
